Screening results deposited in PubChem BioAssay by several laboratories.
GluA2 TARP mod: GluA2-stargazin AMPA receptor complex modulation | 40,000 tested, 3.5% active | calls only at 30 µM | HEK293 GluA2+stargazin, membrane potential dye (FDSS), glutamate EC50; hits were called plate by plate, in both directions | O88602+P19491;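 active = any of four per-well response measures lying three or more SD from its plate-wide compound average, in either direction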
Target sequence (O88602 whole entry, looked up): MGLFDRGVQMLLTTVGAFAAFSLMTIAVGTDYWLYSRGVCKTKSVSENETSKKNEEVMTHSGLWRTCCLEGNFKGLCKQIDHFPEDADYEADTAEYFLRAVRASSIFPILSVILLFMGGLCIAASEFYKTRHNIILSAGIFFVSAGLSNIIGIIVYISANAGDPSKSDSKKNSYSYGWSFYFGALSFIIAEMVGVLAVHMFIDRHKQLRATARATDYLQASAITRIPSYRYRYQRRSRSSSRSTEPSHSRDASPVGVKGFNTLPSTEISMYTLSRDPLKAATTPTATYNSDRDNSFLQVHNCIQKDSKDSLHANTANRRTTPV
Target sequence (P19491 whole entry, looked up): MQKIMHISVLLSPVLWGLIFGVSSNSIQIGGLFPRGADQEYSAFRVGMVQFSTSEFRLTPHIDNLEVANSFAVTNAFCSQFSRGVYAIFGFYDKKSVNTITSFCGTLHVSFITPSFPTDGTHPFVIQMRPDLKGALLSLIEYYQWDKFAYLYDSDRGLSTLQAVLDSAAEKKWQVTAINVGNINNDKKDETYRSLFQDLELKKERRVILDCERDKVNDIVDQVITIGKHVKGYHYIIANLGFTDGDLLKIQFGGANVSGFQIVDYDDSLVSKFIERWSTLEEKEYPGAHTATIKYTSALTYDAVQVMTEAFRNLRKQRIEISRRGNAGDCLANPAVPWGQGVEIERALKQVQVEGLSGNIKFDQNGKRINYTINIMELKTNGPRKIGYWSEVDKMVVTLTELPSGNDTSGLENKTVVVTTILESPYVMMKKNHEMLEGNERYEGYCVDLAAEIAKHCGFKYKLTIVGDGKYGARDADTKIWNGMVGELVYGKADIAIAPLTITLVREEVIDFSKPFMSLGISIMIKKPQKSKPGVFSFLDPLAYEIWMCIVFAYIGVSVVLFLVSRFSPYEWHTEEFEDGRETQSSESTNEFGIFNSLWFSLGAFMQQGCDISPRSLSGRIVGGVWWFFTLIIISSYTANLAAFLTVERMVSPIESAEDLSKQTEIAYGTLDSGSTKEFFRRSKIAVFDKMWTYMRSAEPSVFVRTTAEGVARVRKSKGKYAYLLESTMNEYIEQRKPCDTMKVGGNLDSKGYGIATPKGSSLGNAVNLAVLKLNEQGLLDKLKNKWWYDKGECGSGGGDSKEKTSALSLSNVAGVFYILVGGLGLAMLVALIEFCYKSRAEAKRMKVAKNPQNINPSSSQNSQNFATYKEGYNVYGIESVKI
GIRK2 act: Activators of human GIRK2-containing channels. P48051. HEK293 GIRK2/NPY4 cells, thallium flux fluorescence. activation (% efficacy), % for hits at 37.5 µM. 34,000 tested, under 10 active. AID 1259324;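 active = primary screen hit, no activity in plain HEK293 cells, and in GIRK2-only cells above 5% efficacy rising with concentration; inactive = the rest, including fluorescent compounds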;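 also: efficacy is normalized control-subtracted fluorescence 15 s after thallium addition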
Large screens that a line does not name were inactive. The full list was thinned out, with hits kept by preference.

O=C(Nc1cccc([N+](=O)[O-])c1)c1ccc(=O)n(Cc2ccccc2F)c1	GluA2 TARP mod active
COc1ccc(CCC(=O)Nc2cc(-n3c(C)nc4ccccc4c3=O)ccc2F)cc1	none
Cc1cc([N+](=O)[O-])ccc1NC(=O)c1ccc(=O)n(Cc2ccc(F)cc2)c1	none
O=C(Nc1cccnc1)c1ccc(S(=O)(=O)NCc2cccs2)o1	none
CCOc1ccccc1NC(=O)c1ccc(=O)n(Cc2ccccc2Cl)c1	GluA2 TARP mod active
CCOc1ccc(-c2cc3c(=O)n(Cc4nc(-c5ccc(Br)cc5)no4)ncn3n2)cc1	none (no result: GluA2 TARP mod)
COC(=O)c1c2c(nc3c1c(-c1ccco1)nn3C1CCS(=O)(=O)C1)CCC2 (stereo unspecified)	none (no result: GluA2 TARP mod)
CCOC(=O)C1CCN(S(=O)(=O)CCCOc2ccc(F)cc2)CC1	none
CCn1nnc2c(=O)n(CC(=O)N(C(C)C)C(C)C)cnc21	none
COc1cccc(-n2c(=O)c3sccc3n(Cc3nc(-c4ccc(C)c(C)c4)no3)c2=O)c1	none
COc1ccc(-c2nnc3ccc(OCCNC(=O)Nc4ccccc4C)nn23)cc1OC	GluA2 TARP mod active
O=C(c1cc(Cl)ccc1[N+](=O)[O-])N1CCN(c2ncnc3c2nnn3-c2ccc(F)cc2)CC1	none (no result: GIRK2 act)
COc1ccccc1NC(=O)N1CCN(c2ncnc3c2nnn3C)CC1	none
COc1ccc(S(=O)(=O)N2CCCCC2CC(=O)NCCCc2ccccc2)cc1 (stereo unspecified)	none (no result: GIRK2 act)
Cc1cccc(Nc2ccc(N3CCN(C(=O)Cc4c[nH]c5ccccc45)CC3)nn2)n1	GluA2 TARP mod active
Cn1cccc(C(=O)NCC(O)(c2ccccc2)C2CC2)c1=O (stereo unspecified)	none (no result: GIRK2 act)
O=C(Nc1ccc2c(c1)CN(C(=O)c1ccco1)CC2)c1ccc2nsnc2c1	GluA2 TARP mod active
Cc1cc(C)cc(C(=O)NCC2CCN(C3CCCC3)CC2)c1	none (no result: GluA2 TARP mod)
Cc1cc(N2CCCCC2)nc(N2CCN(C(=O)Cc3ccccc3)CC2)n1	GluA2 TARP mod active
CC1Cc2cc(-c3cc(CC(=O)NCc4ccco4)no3)ccc2O1 (stereo unspecified)	GluA2 TARP mod active
Cc1ccc(-n2ncc3c(=O)n(CC(=O)N4CCCCC4)cnc32)c(C)c1	none (no result: GIRK2 act)
COc1cc(NC(=O)c2cccs2)ccc1N1CCCC1=O	none
O=C(COc1ccccc1)N1CCC2(CC1)NC(=O)N(CCc1ccccc1)C2=O	none
COc1ccc(-n2nnc(C(=O)OCc3cccc(OC)c3)c2C)cc1	none (no result: GIRK2 act)
CCC(=O)Nc1sc2c(c1-c1nc3ccccc3s1)CCN(Cc1ccccc1)C2	none (no result: GIRK2 act)
COc1cc(CSc2c(CC(C)C)cnc3c2c(=O)n(C)c(=O)n3C)cc(OC)c1	GluA2 TARP mod active (no result: GIRK2 act)
COc1cc2ccccc2cc1C(=O)Nc1nnc(-c2cc(C)n(C)n2)o1	none
Cc1cc(-c2nnc(NC(=O)/C=C/c3ccccc3)o2)nn1C	none
COc1ccc(NC(=O)Cn2c(=O)n(C(C)C)c(=O)c3nscc32)cc1Cl	none
COCCn1c(=O)c2c(nc(-n3nc(C)c(C)c3C)n2Cc2ccccc2C)n(C)c1=O	none (no result: GIRK2 act)
Cn1c(=O)c2c(ncn2CC(=O)NCc2ccccc2)n(C)c1=O	GluA2 TARP mod active (no result: GIRK2 act)
CCn1nc(C(=O)Nc2nnc(-c3ccc(OC)cc3)o2)cc1C	none (no result: GluA2 TARP mod)
O=C(NC1CCCCC1)N1CCN(c2ccc(-c3ccco3)nn2)CC1	none
COc1ccccc1-c1coc2cc(OCc3ccc(F)cc3)ccc2c1=O	none (no result: GIRK2 act)
Cc1cccc2sc(N(CCN3CCOCC3)C(=O)c3ccc([N+](=O)[O-])s3)nc12	none
CCCCn1c(SCc2nc(-c3ccc(Cl)cc3)no2)nc2ccsc2c1=O	GluA2 TARP mod active
O=S(=O)(Cc1ccccc1)NCC(c1ccco1)N1CCOCC1 (stereo unspecified)	none
COc1cc([N+](=O)[O-])ccc1NC(=O)c1ccc(=O)n(Cc2cccc([N+](=O)[O-])c2)c1	GluA2 TARP mod active
COc1ccc(-c2nnc(NC(=O)c3ccc(S(=O)(=O)C(C)C)cc3)o2)cc1OC	GluA2 TARP mod active
CC(C)N1C(=O)S/C(=C2\SC(=O)N(C(C)C)C2=O)C1=O	none
COc1ccc(CC(=O)NCC2CCN(S(=O)(=O)C3CC3)CC2)cc1OC	none
CCOC(=O)NCc1nc2ccccc2n1Cc1c(F)cccc1Cl	none (no result: GIRK2 act)
CCOc1cccc2cc(C(=O)NCc3ccncc3)c(=O)oc12	GluA2 TARP mod active
COc1ccc(S(=O)(=O)Nc2nc(C(=O)N3CCCCCC3)cs2)cc1	none
Cc1ccc(NC(=O)c2cc(-c3cccs3)nc3c2c(C)nn3C2CCS(=O)(=O)C2)cc1 (stereo unspecified)	GluA2 TARP mod active
COc1ccc(NC(=O)C(C)Sc2nnnn2-c2ccc(OC)cc2)cc1 (stereo unspecified)	none (no result: GIRK2 act)
O=C(Nc1ccc(OC(F)(F)F)cc1)N1CCN(c2ccc3nncn3n2)CC1	none
O=C(NCCN1CCOCC1)c1ccc(Cl)c(S(=O)(=O)N2CCCCC2)c1	none (no result: GIRK2 act)
